Measurements published in PubChem BioAssay (NCATS).
Results filed as inconclusive are left out. Unmarked numbers belong to inactive results. Activity calls are given as the source filed them. The call rests on the fitted dose curve; in most records, active means well fitted inhibition curve with a large enough effect; inconclusive means small, poorly fitted or top-dose-only effect, or effect the other way; inactive means no such curve, though single readings can be large or run the other way.

Assay: High Content Imaging Cell-Based qHTS for Inhibitors of the mTORC1 Signaling Pathway in MEF Cells (AID 2667);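 further: Tsc2-/- p53-/- MEFs stably re-expressing wild-type Tsc2 exposed 24 h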
Conditions: series mostly up to 38.3 µM; activity change, negative = inhibition: at the top concentration
Description: NIH Molecular Libraries Probe Production Centers Network [MLPCN]
NIH Chemical Genomics Center [NCGC]
Assay Submitter (PI): Blenis, John; Hoffman, Greg; Harvard University
NCGC Assay Overview: The mammalian target of rapamycin (mTOR) is an intracellular serine/threonine kinase Aberrant regulation of mTOR signaling plays a causative role in a number of human diseases, including cancer, benign tumors such as lymphangioleiomyomatosis (LAM) and Tuberous Sclerosis Complex (TSC), and metabolic diseases such as diabetes and obesity. This project aims to identify inhibitors of ribosomal protein S6 (rpS6) phosphorylation. The phosphorylation of rpS6 is a key event downstream of mTOR activation. The assay uses a phospho-specific antibody of phospho-rpS6 to detect inhibitors of mTOR activation. Mutations in the Tsc1 and Tsc2 genes are the underlying genetic lesions responsible for TSC, causing constitutive activation of the mTORC1 pathway and leading to profound effects on cell metabolism. Aberrant metabolism in cancer has recently received significant attention as a target to develop therapeutic agents in the treatment of cancer.1 As Tsc2-/- cells have lost the ability to respond to energy and growth factor deprivation, these cells are unable to properly down regulate cellular biosynthetic processes in response to metabolic stress, and are thus extremely sensitive to glucose deprivation-induced death.2 A central goal of this project is to explore the unique cell survival and metabolic properties of cells with Tsc1 or Tsc2 by screening for compounds that selectively target the Tsc2-/- MEFs by screening both Tsc2-/- and WT MEF cell lines. We hope to better understand these aspects of TSC physiology in order to exploit them for therapeutic benefit.
NCGC IN Cell Assay Protocol:
For quantitative high throughput analysis of mTORC1 signaling, we developed a cell-based assay for immuno-fluorescence based detection of rpS6 phosphorylation on the Acumen Explorer that will be used a platform for the primary small molecule screen. Mouse embryonic fibroblasts (MEFs) are cultured in 1536-well plates using DMEM + 10% FBS. Twenty-four hrs after plating, test compounds (solubilized in DMSO) are delivered and incubated with the cells for 24 hrs at 37 degree Celsius. Following the incubation, media with compound is aspirated and the cells are fixed in 4% paraformaldehyde (PFA) containing PBS + 0.2% TX-100. Next, PFA is aspirated, cells are washed two times with PBS plus 0.2% TX-100 and the cells are blocked for 1 hr at room temperature (blocking buffer: LiCOR Blocking Buffer plus 0.2% TX-100). This is followed by aspiration and staining with Alexa-488 conjugated-phospho-rpS6 Ser235/236 antibody for 2 hours at room temperature (Cell Signaling Technology # 4803, 1:50 dilution in blocking buffer). Cells are washed two times with PBS plus 0.2% TX-100, and stained with 10 uM propidium iodide (PI) for 20-25 minutes for cell number measurement (1:500 dilution of Hoescht staining is also added for IN Cell imaging). Active wells which are selected (based on Acumen results) are imaged on the IN Cell 1000 (GE Healthcare) using the D360/40X and HQ480/40X excitation filters for the Hoechst and Alexa-488 cytoplasmic stains, respectively. The fluorescence emission filters used were HQ460/40M and HQ535/50M for the Hoechst and Alexa-488 cytoplasmic stains, respectively. The normalized phospho-S6 staining is calculated as the ratio of […] for the single concentration rapamycin control ([…] nM) and DMSO columns. […] Inhibition of the pathway is defined based on the normalized phospho-S6 intensity in rapamycin treated cells. Each treatment is reported as the % positive cells in the well, where thresholds are defined by selecting wells with the highest and lowest signal and differentiating between the % non-active and % active populations. […]

Compound	activity change, negative = inhibition [%]	outcome
NS(=O)(=O)c1cc2c(cc1Cl)NC=NS2(=O)=O	-100	–
CC(C)(Sc1ccc(CCN(CCCCC2CCCCC2)C(=O)NC2CCCCC2)cc1)C(=O)O	-100	–
O=C1CCc2cc(OCCCCc3nnnn3C3CCCCC3)ccc2N1	-100	–
NC(=O)c1cnccn1	-100	–
Nc1ncnc2nc(-c3ccc(N4CCOCC4)nc3)cc(-c3cccc(Br)c3)c12	-100	–
O=NN(CCCl)C(=O)NCCCl	-100	–
OC(CCN1CCCCC1)(c1ccccc1)C1CC2C=CC1C2 (stereo not given)	-100	–
Cc1ccc(N(CC2=NCCN2)c2cccc(O)c2)cc1	-100	–
CN1CCN(CCCN2c3ccccc3Sc3ccc(C(F)(F)F)cc32)CC1	-100	–
C1COC(NC(C2CC2)C2CC2)=N1	-100	–
CC(C)NCC(O)COc1ccc(COCCOC(C)C)cc1 (stereo not given)	-100	–
Nc1nc2ccc(OC(F)(F)F)cc2s1	-100	–
CCn1cc(C(=O)O)c(=O)c2cc(F)c(N3CCNC(C)C3)c(F)c21 (stereo not given)	-100	–
NC(N)=NC(=O)c1nc(Cl)c(N)nc1N	-100	–
c1ccc([C@H]2CN3CCSC3=N2)cc1	-100	–
NNCCc1ccccc1	-100	–
N[C@@H]1CONC1=O	-100	–
C[C@]12CCC(=O)C=C1CC[C@@H]1[C@@H]2[C@@H](O)C[C@@]2(C)[C@H]1CC[C@]2(O)C(=O)CO	-100	–
CC(C)C[C@H](NC(=O)[C@@H](O)[C@H](N)Cc1ccccc1)C(=O)O	-100	–
Oc1ccc(C2CNCCc3c2cc(O)c(O)c3Cl)cc1 (stereo not given)	-100	–

Compound	activity change, negative = inhibition [%]	outcome
Cc1cnc(NC(=O)C2=C(O)c3ccccc3S(=O)(=O)N2C)s1	-100	–
CC(C[N+](C)(C)C)OC(N)=O (stereo not given)	-100	–
Nc1ccc(S(=O)(=O)Nc2ccnn2-c2ccccc2)cc1	-100	–
Cc1ccccc1C(OCCN(C)C)c1ccccc1 (stereo not given)	-100	–
Cc1oncc1C(=O)Nc1ccc(C(F)(F)F)cc1	-100	–
NCCCC(N)(C(=O)O)C(F)F (stereo not given)	-100	–
Cc1cccc(-c2[nH]c(C(C)(C)C)nc2-c2ccc3nccnc3c2)n1	-100	–
OC(CN1CCC(Cc2ccc(F)cc2)CC1)c1ccc(Cl)cc1 (stereo not given)	-79	–
Clc1cccc(Cl)c1NC1=NCCN1	-100	–
Cc1cn[nH]c1	-100	–
NC[C@H](O)c1ccc(O)c(O)c1	-100	–
O=c1n(CCCN2CCN(c3cccc(Cl)c3)CC2)nc2ccccn12	-100	–
CCCC(CCC)C(=O)O	-100	–
CCC(C)N(C)C(=O)c1cc2ccccc2c(-c2ccccc2Cl)n1 (stereo not given)	-100	–
N=c1nc(N2CCCCC2)cc(N)n1O	-100	–
Cc1[nH]c(=O)c(C#N)cc1-c1ccc2nccn2c1	-100	–
CC(C)(C)NCC(O)c1ccc(O)c(CO)c1 (stereo not given)	–	inactive
O=C1CCC(N2C(=O)c3ccccc3C2=O)C(=O)N1 (stereo not given)	-100	–
CNC[C@H](O)c1cccc(O)c1	-100	–
O=c1[nH]cnc2[nH]ncc12	-100	–
